{"source": "paper PMC12214610", "key": {"[1]": {"biological_target": "14-3-3 protein eta (UniProt Q04917)", "sequence (Q04917 whole entry)": "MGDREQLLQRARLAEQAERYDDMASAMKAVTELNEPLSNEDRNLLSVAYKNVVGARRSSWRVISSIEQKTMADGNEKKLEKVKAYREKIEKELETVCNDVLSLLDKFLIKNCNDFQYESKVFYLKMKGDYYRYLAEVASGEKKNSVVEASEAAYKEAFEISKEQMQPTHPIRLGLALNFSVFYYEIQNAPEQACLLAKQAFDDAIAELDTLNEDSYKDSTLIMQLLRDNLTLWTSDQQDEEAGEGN"}, "[2]": {"biological_target": "Actin, cytoplasmic 2 (UniProt P63261)"}, "[3]": {"biological_target": "Rab11 family-interacting protein 1 (UniProt Q6WKZ4)"}, "[4]": {"biological_target": "Annexin A4 (UniProt P09525)", "sequence (P09525 whole entry)": "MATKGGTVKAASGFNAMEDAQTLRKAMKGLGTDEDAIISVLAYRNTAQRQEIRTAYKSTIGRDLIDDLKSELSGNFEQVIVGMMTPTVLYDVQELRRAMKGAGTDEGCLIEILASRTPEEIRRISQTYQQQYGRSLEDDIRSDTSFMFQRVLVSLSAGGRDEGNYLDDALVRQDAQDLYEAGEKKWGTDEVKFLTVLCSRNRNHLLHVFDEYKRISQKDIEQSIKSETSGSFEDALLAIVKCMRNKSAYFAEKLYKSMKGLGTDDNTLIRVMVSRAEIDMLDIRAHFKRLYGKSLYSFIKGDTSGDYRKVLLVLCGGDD"}, "[5]": {"biological_target": "Aspartate--tRNA ligase, cytoplasmic (UniProt P14868)", "sequence (P14868 whole entry)": "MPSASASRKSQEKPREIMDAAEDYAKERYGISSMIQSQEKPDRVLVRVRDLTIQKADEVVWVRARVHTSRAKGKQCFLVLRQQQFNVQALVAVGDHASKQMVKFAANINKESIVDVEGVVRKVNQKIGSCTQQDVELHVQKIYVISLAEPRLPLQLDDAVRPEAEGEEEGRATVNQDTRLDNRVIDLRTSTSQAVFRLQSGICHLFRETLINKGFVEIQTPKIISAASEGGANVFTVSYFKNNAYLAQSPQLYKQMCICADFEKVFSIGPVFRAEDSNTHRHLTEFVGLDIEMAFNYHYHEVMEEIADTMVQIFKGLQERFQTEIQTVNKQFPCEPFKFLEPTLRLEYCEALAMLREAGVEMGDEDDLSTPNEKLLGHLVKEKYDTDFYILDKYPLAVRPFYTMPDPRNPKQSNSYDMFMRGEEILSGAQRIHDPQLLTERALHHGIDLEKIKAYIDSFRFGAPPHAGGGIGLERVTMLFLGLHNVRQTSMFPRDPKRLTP"}, "[6]": {"biological_target": "Autonomous glycyl radical cofactor (UniProt P68066)", "sequence (P68066 whole entry)": "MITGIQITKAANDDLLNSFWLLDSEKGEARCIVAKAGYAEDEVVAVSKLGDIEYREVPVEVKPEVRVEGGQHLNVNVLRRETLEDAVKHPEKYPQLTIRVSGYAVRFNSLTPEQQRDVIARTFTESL"}, "[7]": {"biological_target": "Calreticulin (UniProt P27797)", "sequence (P27797 whole entry)": "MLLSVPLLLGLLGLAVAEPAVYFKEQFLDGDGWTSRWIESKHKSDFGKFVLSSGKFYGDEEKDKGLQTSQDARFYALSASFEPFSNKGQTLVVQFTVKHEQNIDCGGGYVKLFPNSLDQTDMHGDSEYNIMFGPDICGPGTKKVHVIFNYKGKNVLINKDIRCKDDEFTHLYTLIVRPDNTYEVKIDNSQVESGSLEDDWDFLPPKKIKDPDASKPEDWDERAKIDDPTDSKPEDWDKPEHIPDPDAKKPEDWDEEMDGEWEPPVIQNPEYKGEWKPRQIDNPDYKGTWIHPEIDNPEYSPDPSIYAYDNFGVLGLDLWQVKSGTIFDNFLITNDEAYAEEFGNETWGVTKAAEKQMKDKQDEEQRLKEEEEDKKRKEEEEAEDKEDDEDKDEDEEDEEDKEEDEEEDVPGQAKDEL"}, "[8]": {"biological_target": "Casein kinase II subunit alpha (UniProt P68400)"}, "[9]": {"biological_target": "Chaperone protein DnaK (UniProt P0A6Y8)"}, "[10]": {"biological_target": "Charged multivesicular body protein 2b (UniProt Q9UQN3)", "sequence (Q9UQN3 whole entry)": "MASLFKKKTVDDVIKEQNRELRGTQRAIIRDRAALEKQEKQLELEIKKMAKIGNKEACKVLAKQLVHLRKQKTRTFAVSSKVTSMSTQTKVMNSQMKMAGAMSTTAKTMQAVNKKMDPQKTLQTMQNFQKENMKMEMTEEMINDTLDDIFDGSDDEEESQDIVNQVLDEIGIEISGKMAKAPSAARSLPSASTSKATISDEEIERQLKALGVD"}, "[11]": {"biological_target": "DNA-binding protein HU-beta (UniProt P0ACF4)"}, "[12]": {"biological_target": "Dihydrolipoyl dehydrogenase (UniProt P0A9P0)"}, "[13]": {"biological_target": "Pyruvate dehydrogenase E1 component (UniProt P0AFG8)", "sequence (P0AFG8 whole entry)": "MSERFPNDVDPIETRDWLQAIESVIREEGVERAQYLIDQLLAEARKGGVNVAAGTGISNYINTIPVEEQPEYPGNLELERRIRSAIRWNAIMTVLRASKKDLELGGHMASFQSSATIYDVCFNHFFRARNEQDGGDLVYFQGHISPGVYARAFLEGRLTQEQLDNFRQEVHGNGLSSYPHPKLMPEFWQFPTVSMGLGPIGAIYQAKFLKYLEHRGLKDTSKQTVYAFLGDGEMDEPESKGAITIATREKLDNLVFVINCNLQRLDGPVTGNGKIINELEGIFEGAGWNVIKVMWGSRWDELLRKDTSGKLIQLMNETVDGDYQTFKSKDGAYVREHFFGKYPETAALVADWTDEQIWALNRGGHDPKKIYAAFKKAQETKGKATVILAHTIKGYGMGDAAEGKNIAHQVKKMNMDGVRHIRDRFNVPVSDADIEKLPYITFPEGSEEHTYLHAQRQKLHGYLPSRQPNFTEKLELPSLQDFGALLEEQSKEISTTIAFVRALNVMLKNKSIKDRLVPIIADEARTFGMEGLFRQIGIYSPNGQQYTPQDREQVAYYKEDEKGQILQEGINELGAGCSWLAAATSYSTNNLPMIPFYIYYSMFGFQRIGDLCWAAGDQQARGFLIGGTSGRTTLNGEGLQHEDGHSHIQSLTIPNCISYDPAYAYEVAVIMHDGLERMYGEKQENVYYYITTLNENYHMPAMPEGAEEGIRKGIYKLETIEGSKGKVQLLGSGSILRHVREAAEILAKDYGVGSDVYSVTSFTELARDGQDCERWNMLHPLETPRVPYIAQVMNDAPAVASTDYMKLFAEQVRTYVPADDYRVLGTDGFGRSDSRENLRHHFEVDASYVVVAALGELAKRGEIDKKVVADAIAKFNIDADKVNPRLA"}, "[14]": {"biological_target": "Dihydrolipoyllysine-residue succinyltransferase component of 2-oxoglutarate dehydrogenase complex (UniProt P0AFG6)", "sequence (P0AFG6 whole entry, one chain of several)": "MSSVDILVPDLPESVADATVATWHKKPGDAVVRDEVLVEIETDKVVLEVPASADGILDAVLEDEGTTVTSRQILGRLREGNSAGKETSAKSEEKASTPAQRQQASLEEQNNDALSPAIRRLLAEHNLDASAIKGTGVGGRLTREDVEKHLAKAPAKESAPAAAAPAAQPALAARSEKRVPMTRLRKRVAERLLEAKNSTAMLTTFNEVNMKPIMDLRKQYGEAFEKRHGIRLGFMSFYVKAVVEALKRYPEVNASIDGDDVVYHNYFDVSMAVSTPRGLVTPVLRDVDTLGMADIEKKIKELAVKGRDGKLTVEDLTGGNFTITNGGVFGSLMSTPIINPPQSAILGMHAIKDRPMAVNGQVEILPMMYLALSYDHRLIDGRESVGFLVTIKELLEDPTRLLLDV"}, "[15]": {"biological_target": "Endoplasmic reticulum chaperone BiP (UniProt P11021)"}, "[16]": {"biological_target": "Peptidyl-prolyl cis-trans isomerase B (UniProt P23284)", "sequence (P23284 whole entry)": "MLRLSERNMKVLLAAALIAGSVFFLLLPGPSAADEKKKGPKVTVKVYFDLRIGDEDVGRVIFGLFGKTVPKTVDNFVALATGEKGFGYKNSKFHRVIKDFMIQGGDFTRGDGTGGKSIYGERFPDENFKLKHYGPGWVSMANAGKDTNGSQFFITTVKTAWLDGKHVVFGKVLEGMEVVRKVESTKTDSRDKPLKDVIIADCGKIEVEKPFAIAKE"}, "[17]": {"biological_target": "Fatty acid oxidation complex subunit alpha (UniProt P21177)"}, "[18]": {"biological_target": "Glutamate synthase [NADPH] small chain (UniProt P09832)"}, "[19]": {"biological_target": "Glycine--tRNA ligase beta subunit (UniProt P00961)", "sequence (P00961 whole entry)": "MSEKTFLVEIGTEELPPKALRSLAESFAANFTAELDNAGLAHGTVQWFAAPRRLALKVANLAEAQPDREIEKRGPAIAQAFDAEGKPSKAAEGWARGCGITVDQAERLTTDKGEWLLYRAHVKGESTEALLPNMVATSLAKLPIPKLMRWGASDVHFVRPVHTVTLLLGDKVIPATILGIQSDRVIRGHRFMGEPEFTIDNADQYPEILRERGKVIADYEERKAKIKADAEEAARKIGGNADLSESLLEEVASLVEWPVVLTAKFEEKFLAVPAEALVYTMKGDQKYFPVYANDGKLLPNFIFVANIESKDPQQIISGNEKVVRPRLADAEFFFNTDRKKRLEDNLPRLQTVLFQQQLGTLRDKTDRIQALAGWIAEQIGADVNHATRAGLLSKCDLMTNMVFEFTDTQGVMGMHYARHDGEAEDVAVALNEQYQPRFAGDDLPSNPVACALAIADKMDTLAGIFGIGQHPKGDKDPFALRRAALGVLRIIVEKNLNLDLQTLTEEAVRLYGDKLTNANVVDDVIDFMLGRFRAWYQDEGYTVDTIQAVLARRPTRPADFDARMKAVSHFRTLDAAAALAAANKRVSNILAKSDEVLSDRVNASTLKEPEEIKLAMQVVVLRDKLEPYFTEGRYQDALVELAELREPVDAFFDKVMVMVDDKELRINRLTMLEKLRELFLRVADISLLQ"}, "[20]": {"biological_target": "Integration host factor subunit beta (UniProt P0A6Y1)", "sequence (P0A6Y1 whole entry)": "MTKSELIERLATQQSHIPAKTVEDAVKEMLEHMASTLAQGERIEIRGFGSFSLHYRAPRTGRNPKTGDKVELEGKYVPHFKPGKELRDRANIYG"}, "[21]": {"biological_target": "Myosin-9 (UniProt P35579)"}, "[22]": {"biological_target": "Phenylalanine--tRNA ligase alpha subunit (UniProt P08312)"}, "[23]": {"biological_target": "Succinate--CoA ligase [ADP-forming] subunit alpha (UniProt P0AGE9)"}, "[24]": {"biological_target": "Transketolase 2 (UniProt P33570)", "sequence (P33570 whole entry)": "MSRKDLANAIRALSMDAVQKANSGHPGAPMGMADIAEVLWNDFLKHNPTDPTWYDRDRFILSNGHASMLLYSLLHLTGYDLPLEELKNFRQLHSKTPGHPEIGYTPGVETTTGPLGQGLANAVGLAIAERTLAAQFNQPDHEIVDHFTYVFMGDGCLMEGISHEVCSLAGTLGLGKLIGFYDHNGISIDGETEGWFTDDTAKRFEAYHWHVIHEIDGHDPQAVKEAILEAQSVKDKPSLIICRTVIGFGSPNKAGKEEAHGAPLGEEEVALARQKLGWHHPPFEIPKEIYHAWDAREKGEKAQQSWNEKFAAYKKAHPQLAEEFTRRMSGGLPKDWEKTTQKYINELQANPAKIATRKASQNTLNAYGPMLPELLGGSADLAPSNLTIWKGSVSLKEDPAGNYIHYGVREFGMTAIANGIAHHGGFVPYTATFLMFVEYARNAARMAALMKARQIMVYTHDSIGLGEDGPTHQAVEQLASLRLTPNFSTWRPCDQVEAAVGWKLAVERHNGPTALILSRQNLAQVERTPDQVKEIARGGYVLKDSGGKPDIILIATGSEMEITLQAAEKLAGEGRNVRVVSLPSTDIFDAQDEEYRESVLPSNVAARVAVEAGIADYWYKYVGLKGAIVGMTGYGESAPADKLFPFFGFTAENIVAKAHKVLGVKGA"}, "[25]": {"biological_target": "Uncharacterized protein YqjD (UniProt P64581)", "sequence (P64581 whole entry)": "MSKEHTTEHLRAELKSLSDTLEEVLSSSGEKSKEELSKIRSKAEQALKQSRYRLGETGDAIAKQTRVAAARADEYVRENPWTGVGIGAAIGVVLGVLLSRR"}, "[26]": {"biological_target": "Unconventional myosin-XVIIIa (UniProt Q92614)"}}}
{"substance": "14-3-3 protein epsilon, P62258", "values": [{"measurement": "listed as a hit", "setting": "[1]", "result": "yes"}]}
{"substance": "Heat shock protein HSP 90-beta, P08238", "values": [{"measurement": "listed as a hit", "setting": "[2]", "result": "yes"}]}
{"substance": "Ras-related protein Rab-11B, Q15907", "values": [{"measurement": "listed as a hit", "setting": "[3]", "result": "yes"}]}
{"substance": "Annexin A6, P08133", "values": [{"measurement": "listed as a hit", "setting": "[4]", "result": "yes"}]}
{"substance": "Eukaryotic translation elongation factor 1 epsilon-1, O43324", "values": [{"measurement": "listed as a hit", "setting": "[5]", "result": "yes"}]}
{"substance": "Formate acetyltransferase 1, P09373", "values": [{"measurement": "listed as a hit", "setting": "[6]", "result": "yes"}]}
{"substance": "Protein disulfide-isomerase A4, P13667", "values": [{"measurement": "listed as a hit", "setting": "[7]", "result": "yes"}]}
{"substance": "Peptidyl-prolyl cis-trans isomerase B, P23284", "values": [{"measurement": "listed as a hit", "setting": "[7]", "result": "yes"}]}
{"substance": "Casein kinase II subunit beta, P67870", "values": [{"measurement": "listed as a hit", "setting": "[8]", "result": "yes"}]}
{"substance": "Protein GrpE, P09372", "values": [{"measurement": "listed as a hit", "setting": "[9]", "result": "yes"}]}
{"substance": "Charged multivesicular body protein 1b, Q7LBR1", "values": [{"measurement": "listed as a hit", "setting": "[10]", "result": "yes"}]}
{"substance": "DNA-binding protein HU-alpha, P0ACF0", "values": [{"measurement": "listed as a hit", "setting": "[11]", "result": "yes"}]}
{"substance": "Dihydrolipoyllysine-residue acetyltransferase component of pyruvate dehydrogenase complex, P06959", "values": [{"measurement": "listed as a hit", "setting": "[12]", "result": "yes"}, {"measurement": "listed as a hit", "setting": "[13]", "result": "yes"}]}
{"substance": "Dihydrolipoyl dehydrogenase, P0A9P0", "values": [{"measurement": "listed as a hit", "setting": "[14]", "result": "yes"}, {"measurement": "listed as a hit", "setting": "[13]", "result": "yes"}]}
{"substance": "2-oxoglutarate dehydrogenase E1 component, P0AFG3", "values": [{"measurement": "listed as a hit", "setting": "[14]", "result": "yes"}]}
{"substance": "Protein disulfide-isomerase, P07237", "values": [{"measurement": "listed as a hit", "setting": "[15]", "result": "yes"}, {"measurement": "listed as a hit", "setting": "[16]", "result": "yes"}]}
{"substance": "3-ketoacyl-CoA thiolase FadA, P21151", "values": [{"measurement": "listed as a hit", "setting": "[17]", "result": "yes"}]}
{"substance": "Glutamate synthase [NADPH] large chain, P09831", "values": [{"measurement": "listed as a hit", "setting": "[18]", "result": "yes"}]}
{"substance": "Glycine--tRNA ligase alpha subunit, P00960", "values": [{"measurement": "listed as a hit", "setting": "[19]", "result": "yes"}]}
{"substance": "Integration host factor subunit alpha, P0A6X7", "values": [{"measurement": "listed as a hit", "setting": "[20]", "result": "yes"}]}
{"substance": "Myosin regulatory light polypeptide 9, P24844", "values": [{"measurement": "listed as a hit", "setting": "[21]", "result": "yes"}]}
{"substance": "Phenylalanine--tRNA ligase beta subunit, P07395", "values": [{"measurement": "listed as a hit", "setting": "[22]", "result": "yes"}]}
{"substance": "Succinate--CoA ligase [ADP-forming] subunit beta, P0A836", "values": [{"measurement": "listed as a hit", "setting": "[23]", "result": "yes"}]}
{"substance": "Transketolase 1, P27302", "values": [{"measurement": "listed as a hit", "setting": "[24]", "result": "yes"}]}
{"substance": "Protein ElaB, P0AEH5", "values": [{"measurement": "listed as a hit", "setting": "[25]", "result": "yes"}]}
{"substance": "Myosin-9, P35579", "values": [{"measurement": "listed as a hit", "setting": "[26]", "result": "yes"}]}
